The values below come from PubChem BioAssay (Tox21).

SMILES strings stand for the structures. Results filed as inconclusive are left out. Calls of active or inactive are those of the source. Calls follow the shape of the dose curve; as a rule, active = well fitted activation curve with a large enough effect in the signal ratio in the repeat runs (not every such curve was filed as active); inconclusive = weak or mixed curves; inactive = flat fitted curve, though single readings scatter; the % refers to the signal ratio.
% is scaled to controls: 0 for no effect and ±100 for the full control effect.

A short description of the experiment: qHTS assay to identify small molecule agonists of the hypoxia (HIF-1) signaling pathway (AID 1224846). The conditions noted are these: HRE-bla ME-180 cells, beta-lactamase ratio, 17 h; series mostly up to 76.8 µM. The source says:
U.S. Tox21 Program National Center for Advancing Translational Sciences [NCATS] NIH Chemical Genomics Center [NCGC] U.S. Environmental Protection Agency [EPA] National Institutes of Environmental Health Sciences [NIEHS] National Toxicology Program [NTP] U.S. Food and Drug Administration [FDA] Tox21 Assay Overview: Hypoxia-inducible factor-1 (HIF-1) is the major hypoxia-regulated transcription factor that controls cellular responses to low oxygen concentration. HIF-1 is composed of two subunits: hypoxia responsive HIF-1-alpha and constitutively expressed HIF-1-beta, which is also known as aryl hydrocarbon receptor nuclear translocator. During hypoxic conditions, HIF-1-alpha heterodimerizes with HIF-1-beta and translocates into the nucleus where the HIF-1 complex binds to the hypoxia-response element (HRE) and activates expression of target genes such as VEGF (vascular endothelial growth factor). The HIF-1 pathway is essential to normal growth and development, and is involved in the pathophysiology of cancer, inflammation, and ischemia. Using a beta-lactamase reporter-gene under control of the hypoxia response element, a cell-based assay [CellSensor(TM) HRE-bla ME-180 from Life Technologies, Carlsbad, CA] was used to measure hypoxia-induced signaling. Tox21 10K library compounds were measured for their ability to induce the reporter gene activity.
Tox21 Assay Protocol Summary: HRE-bla ME-180 cells were dispensed at 2,000 cells per well in 6 uL of assay medium containing 0.5% dialyzed FBS into black wall/clear-bottom 1536-well plates using a Multidrop Combi (Thermo Scientific, Waltham, MA) dispenser. After the assay plates were incubated at 37C and 5% CO2 for 5 hrs, 23 nL of compounds dissolved in DMSO, positive controls or DMSO only was transferred to each well of the assay plate using a Pintool station (Kalypsys, San Diego, CA). The assay plates were incubated at 37C and 5% CO2 for 17 hrs. One uL of LiveBLAzerTM B/G FRET substrate (CCF4-AM) (Life Technologies) was added to each well using a Flying Reagent Dispenser (Aurora Discovery, San Diego, CA).
(In general: Quantitative high-throughput screening tests each substance at several concentrations.)
`CCCCOc1ccc(N)cc1`: the outcome was inactive.
On to `CCCCCCCCCCCCSC#N`, for which the outcome was inactive.
With `CC(=O)Nc1ccccc1O`, the outcome was inactive.
Regarding `O=C(Nc1ccc2c(c1)Cc1ccccc1-2)C(F)(F)F`, the outcome was inactive.
Turning to `c1ccc(CN(Cc2ccccc2)Cc2ccccc2)cc1`, the outcome was inactive.
As to `O=C(O)c1ccc(O)c(O)c1`, the outcome was inactive.
Regarding `CCn1nc(Cc2ccccc2)cc1C1CCN(C[C@H]2C[C@H](N(C)[C@@H](C(=O)O)C(C)C)C[C@@H]2c2cccc(F)c2)CC1`, the result was inactive.
For the compound `CCCCCCCCC(=O)OCC(C)OC(=O)CCCCCCCC` (stereo not given), the outcome was inactive.
Still for that read-out and setting: for `CCC(=O)O[C@]1(C(=O)COC)[C@@H](C)C[C@H]2[C@@H]3CCC4=CC(=O)C=C[C@]4(C)C3(F)[C@@H](O)C[C@@]21C` (stereo not given in full) the value was “inactive”; for `O=C(c1ccco1)N1CCNCC1`, “inactive”.
Take `c1ccc(-c2ccc(-c3ccccc3)cc2)cc1`: the activation was -1.07% [at 15.8 µM] (inactive).
With `O=C1C=CCCC1`, the outcome was inactive.
Still for that read-out and setting: for `N#Cc1ccc(CC(=O)c2cccc(C(F)(F)F)c2)cc1` the value was “inactive”; for `O=Cc1ccc([N+](=O)[O-])cc1`, “inactive”; for `C=CC(O)CCCCC` (stereo not given), “inactive”.
For the compound `Cc1ccc(S(=O)(=O)NC(=O)NC2CCCC2)cc1`, the outcome was inactive.
For `O=C(OCCOCCOCCOC(=O)c1ccccc1)c1ccccc1`, the outcome was inactive.
The same measure, in the same setting: to `O=S(=O)(O)c1cc(Cl)c(Cl)cc1Cl` belongs “inactive”.
On the same count and under the same terms, for `CCCc1nc(C)c2c(=O)[nH]c(-c3cc(S(=O)(=O)N4CCN(CC)CC4)ccc3OCC)nn12` the value was “inactive”; for `CCCCCCCCCCCC(=O)OCC`, “inactive”.
In the case of `CC1(C)[C@@H]2CC[C@]3(C2)[C@@H]1C(=O)CCC3(C)C`, the outcome was inactive.
`CC(C)C[C@H](NC(=O)[C@H](Cc1ccccc1)NC(=O)c1cnccn1)B(O)O`: the result was inactive.
For the compound `CS(C)=O`, the result was inactive.
The same measure, in the same setting: for `CC(C)C/C=C(\C=O)c1ccccc1` the value was “inactive”; for `C1=COCCC1`, “inactive”; for `CC(COc1ccccc1)NC(C)C(O)c1ccc(O)cc1` (stereo not given), “inactive”.
Turning to `CCC1=C(C)CN(C(=O)NCCc2ccc(S(=O)(=O)NC(=O)NC3CCC(C)CC3)cc2)C1=O` (stereo not given), the result was inactive.
Regarding `OCCCO`, the outcome was inactive.
Take `Clc1cc(Cl)c2c(c1)N=C1CCCCCN1C2`: the result was inactive.
In the case of `CC1(C)CC(O)CC(C)(C)N1[O]`, the result was inactive.
For `CCC(C)C1N=C(C)C(C)S1` (stereo not given), the result was inactive.
As to `FC1(F)C(F)(F)C(F)(F)C2(F)C(F)(C1(F)F)C(F)(F)C(F)(F)C1(F)C(F)(F)C(F)(F)C(F)(F)C(F)(F)C12F` (stereo not given), the result was inactive.
For the compound `CCCCCCCCCCCCCCCCC(=O)O`, the result was inactive.
Same read-out and setting: for `C=Cc1ccc(C=C)cc1` the value was “inactive”.
For the compound `CCCc1ccc(OC)cc1`, the outcome was inactive.
On to `Oc1ccc(CCNCCCCCCNCCc2ccccc2)cc1O`, for which the result was inactive.
As for `COc1ccc(/C(C)=C/C(=O)O)c(OC)c1`, the outcome was inactive.
With `COc1ccc(C(=O)c2ccc(C)cc2)c(O)c1`, the result was inactive.
In the case of `c1ccc(CCNc2nc(-c3ccccc3)cs2)cc1`, the result was inactive.
`O=C(Cl)c1cc(Cl)cc(Cl)c1`: the result was inactive.
